PubChem BioAssay AID588675 (Johns Hopkins Ion Channel Center, 2011)
In all, about 310,000 compounds went through this assay and about 1,900 (0.61%) were called active. This is one part of a sample in which actives are shown more often than they occur.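 The calls were made as follows: active = plate-corrected calcium response at least 3 library SD above typical, normal starting fluorescence, not activating the receptor alone; inactive = the rest.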

molecular target: Mas-related G-protein coupled receptor member X1 (Homo sapiens) (UniProt Q96LB2); experiment: positive allosteric modulators of MrgX1, primary screen, HEK293 cells, Fluo-4 calcium flux (AID 588675); conditions: MrgX1-HEK293, Fluo-4 calcium flux, FDSS, at 10 µM; active compounds read high;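 also: compound read alongside a low EC10 to EC30 dose of BAM8-22 agonist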;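 as to B-score: peak minus trough fluorescence over baseline measured at the second addition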
Sequence (Q96LB2 whole entry, looked up): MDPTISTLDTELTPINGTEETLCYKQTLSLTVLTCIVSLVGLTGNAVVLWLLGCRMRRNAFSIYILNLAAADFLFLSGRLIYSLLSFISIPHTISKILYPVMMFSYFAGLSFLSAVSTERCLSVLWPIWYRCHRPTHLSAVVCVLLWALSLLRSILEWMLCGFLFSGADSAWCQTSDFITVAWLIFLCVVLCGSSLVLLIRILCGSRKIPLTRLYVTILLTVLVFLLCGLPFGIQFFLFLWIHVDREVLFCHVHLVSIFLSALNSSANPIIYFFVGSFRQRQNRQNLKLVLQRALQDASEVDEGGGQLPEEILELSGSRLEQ

Structure (SMILES)	B-score
CCOC(=O)Cc1csc(NC(=O)CN(C)S(=O)(=O)c2ccc3c(c2)CCC(=O)N3)n1	inactive
Cc1coc2cc3oc(=O)c(CCC(=O)O)c(C)c3cc12	inactive
Cc1ccc(CNS(=O)(=O)c2ccc3c(c2)N(C)CCO3)cc1	inactive
CCCCN(CCCC)CCC(O)c1cc2c(Cl)cc(Cl)cc2c2cc(C(F)(F)F)ccc12 (stereo not given)	inactive
Cc1ccc(S(=O)(=O)N2[C@@H](c3ccccc3F)C(C(=O)O)=CC[C@H]2c2ccc(Cl)cc2)cc1	15.6 (active)
COc1cccc(OC)c1C(=O)OCC(=O)/C(C#N)=C(\C)N	inactive
C=C1c2c(Cl)ccc(O)c2C(O)=C2C(=O)[C@]3(O)C(O)=C(C(N)=O)C(=O)[C@@H](N(C)C)[C@@H]3[C@@H](O)C12 (stereo not given in full)	inactive
CCN(CC(=O)NCc1cccs1)C(=O)c1cccc(S(=O)(=O)Nc2ccccc2OC)c1	inactive
Cc1cc(Nc2ccc(Br)cc2)nc2ccccc12	inactive
Cc1ccc2nc(Nc3ccccc3O)nc(-c3ccccc3)c2c1	inactive
CCOC(=O)N1CCN(C(=O)CSc2nc(C)nc3c2c(=O)n(C)c(=O)n3C)CC1	inactive
COc1cc(S(=O)(=O)N(Cc2cccs2)C2CC2)ccc1-n1cnnn1	inactive
Cn1c(-c2sccc2OCc2cccc(C(F)(F)F)c2)n[nH]c1=S	inactive
Cc1nn(C(=O)c2ccoc2C)c(N)c1-c1ccccc1	15.4 (active)
Nc1nc(SC23CC4CC(CC(C4)C2)C3)ns1	inactive
COc1cc(C)c(C)cc1S(=O)(=O)N1CCCc2ccccc21	7.48 (active)
CCOC(=O)c1ccccc1NC(=S)N1CCC(C(N)=O)CC1	inactive
O=C(c1noc2c1CCCC2)N1CCc2ccccc2C1	inactive
O=C(COCc1cc(-c2ccc3c(c2)OCO3)on1)N1CCN(c2cccc(Cl)c2)CC1	inactive
O=C(Nc1ncc([N+](=O)[O-])s1)C1COc2ccccc2O1 (stereo not given)	inactive
CCOC(=O)c1cn(Cc2cccc(C)c2)nn1	inactive
COc1ccc(NC(=O)c2cc(-c3ccc(C)o3)nc3ccccc23)cc1	8.06 (active)

Structure (SMILES)	B-score
Cn1c(-c2ccc(F)cc2)cc2onc(-c3ccccc3Cl)c2c1=O	inactive
Cc1ccc(S(=O)(=O)NC(=O)COc2ccccc2C)cc1	inactive
CN1/C(=C\C(=O)c2oc3ccccc3c2N)C(C)(C)c2ccccc21	inactive
Cc1[nH]n(-c2ccc(Cl)cc2)c(=O)c1/C=N/n1c(C)nc2ccccc2c1=O	11.4 (active)
O=C(Nc1cccc(Cl)c1)c1cc(S(=O)(=O)N2CCCCC2)c[nH]1	inactive
COc1cccc(NC(=O)CSc2nnc(Cc3ccc(OC)c(OC)c3)o2)c1	10.7 (active)
CC[N+](C)(CC)CCC[n+]1c(-c2ccccc2)c2cc(N)ccc2c2ccc(N)cc21	inactive
OCCn1c(-c2ccccc2)csc1=Nc1ccccc1	14.7 (active)
Cc1ccc2nc(Nc3ccccc3)cc(C)c2c1	14 (active)
COc1ccc(Oc2cn[nH]c2-c2ccc(OC)cc2O)cc1	6.54 (active)
N#CCC(=O)NC1CCC(CC2CCC(NC(=O)CC#N)CC2)CC1 (stereo not given)	inactive
Cc1cc(/C=C2/C(=N)N3C(=NC2=O)SN=C3S(C)(=O)=O)c(C)n1-c1ccccc1	11.8 (active)
Cc1cccc(NC(=O)CCN2CC(C)CC(C)C2)c1 (stereo not given)	inactive
CC1(C)C=Cc2c(ccc3c2OC[C@@H](c2ccc(O)cc2O)C3)O1	inactive
CCN(CC(=O)Nc1c(F)cccc1F)C(=O)c1ccc(Sc2nncn2C)c([N+](=O)[O-])c1	inactive
CCOc1ccccc1Oc1cn[nH]c1-c1ccc(OC)cc1O	inactive
N#C/C=C(/c1ccc(F)cc1)N1CCOCC1	inactive
O=C(c1cccc([N+](=O)[O-])c1)N1CCN(C(=O)c2ccco2)CC1	inactive
CC(Oc1ccc2ccccc2c1)C(=O)NNC(=S)NC(=O)c1ccco1 (stereo not given)	inactive
COc1ccc(-c2ccc(Nc3ccc(S(=O)(=O)N4CCCC4)cc3)nn2)cc1OC	inactive
Cc1[nH]n(-c2cccc(Cl)c2)c(=O)c1/C=N/n1c(C)nc2ccccc2c1=O	inactive
COc1ccc(C(=O)OCC(=O)NCC2CCCCC2)cc1S(=O)(=O)N1CCCc2ccccc21	inactive

Structure (SMILES)	B-score
Cc1ccc(C(=O)Nc2nnc(-c3ccncc3)s2)o1	inactive
CC(C)C(=O)Nc1ccc2oc(=O)ccc2c1	inactive
Cn1c(=O)c2c(nc(N/N=C/c3cccs3)n2Cc2ccc(Br)cc2)n(C)c1=O	inactive
Cc1cc2c(cc1C)[n+](C)cn2CC(O)COCC1CC=CCC1 (stereo not given)	inactive
Cc1csc(=Nc2ccccc2)n1CCO	inactive
Cc1ccc(/C=C/C(=O)O)cc1S(=O)(=O)N1CCC(Cc2ccccc2)CC1	inactive
CN1C(=O)CC(c2ccccc2)C1=O (stereo not given)	inactive
OCC[C@H]1C[C@H](O)[C@@H](O)[C@]2(CCc3ccccc3O2)O1	inactive
CC(=O)Nc1ccc(S(=O)(=O)N(C)c2nc3ccccc3nc2Cl)cc1	inactive
O=C(O)CCn1cc(/C=C/C(=O)c2ccc(Cl)cc2)c(-c2cccc(Br)c2)n1	inactive
C#CCOCCOCCOCCNc1nc(N2CCN(C(=O)[C@H](CCCCN)n3cc(CCC(=O)O)nn3)CC2)nc(N2CCN(C(=O)[C@H](CCCCN)n3cc(CC(C)O)nn3)CC2)n1 (stereo not given in full)	inactive
COc1ccc(CCNC(=O)c2ccccc2-c2ccccc2C(=O)O)cc1OC	inactive
CCOc1ncccc1C(=O)NNC(=O)c1cccc(S(=O)(=O)Nc2ccccc2OC)c1	7.54 (active)
CC(=O)N1c2ccc(S(=O)(=O)N3CCCC(C(=O)NCc4ccc(Cl)cc4)C3)cc2CC1C (stereo not given)	inactive
Fc1ccc(COc2ccc(-c3nnco3)cc2)cc1	inactive
CCCc1ccc(OCCNC(=O)c2ccco2)cc1	inactive
COc1ccc(-c2cc(C(F)(F)F)nc(S(C)(=O)=O)n2)cc1OC	8.21 (active)
CCOC(=O)c1cnc2ccc(F)cc2c1Nc1ccc2c(c1)OCCO2	inactive
COc1ccc(F)c(-c2nc(CN3CCC(c4ccccc4)CC3)c(C)o2)c1	inactive
CCC(C)NC(=O)c1ccc(N2CCC3(CC2)OCCO3)c([N+](=O)[O-])c1 (stereo not given)	inactive
Cc1ccc(-n2ccc(=O)c(C(=O)O)n2)cc1	inactive
